Compound activity as filed in PubChem BioAssay.
AI-2 QS mod = modulators of Vibrio harveyi AI-2 quorum sensing system | Vibrio harveyi JMH597 AI-2 luminescence/OD600 ratio, 9 h; hits give low values; strain lacks LuxN and CqsS sensors; 0 = neutral-control median | 300,000 compounds, 0.4% hits | activity change, % at 7.5 µM; in the data active = activity change below about -75%, passing the limit was not always enough; inconclusive = no clear call, values can overlap the other calls;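 also: luminescence divided by OD600 gain over 9 h not by final OD600 alone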
PREPL inh = inhibits the human prolyl oligopeptidase-like enzyme | inhibition, % at 5.96 µM | Q4J6C6 | recombinant PREPL, fluorescence polarization activity-based probe | 320,000 compounds, 0.68% hits; in the data active = inhibition above about 43%;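 also: 0% = enzyme with DMSO and 100% = wells lacking enzyme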
CHT allo act = allosterically activates the human high affinity choline transporter | Q9GZV3 | CHT-expressing cells, membrane potential dye, choline EC20; hits give high values; LV-AA mutant CHT in HEK293 cells | AID 488977 | B-score at 10 µM | 310,000 compounds, 0.49% hits;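 active = initial fluorescence not abnormally high and integrated response B-score, plate-corrected, over 3 SD above library mean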
ALR inh = blocks human ALR sulfhydryl oxidase activity | purified ALR, DTT oxidation, H2O2 HRP-luminol luminescence | inhibition, % (no concentration beside the values) | 290,000 compounds, 3.8% hits;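 active = mean replicate inhibition above about 79%, with every replicate also reaching it, limit read from the data; inconclusive = only one of the two criteria met; inactive = mean below limit and not every replicate reaching it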
Target sequence (P55789 whole entry, looked up): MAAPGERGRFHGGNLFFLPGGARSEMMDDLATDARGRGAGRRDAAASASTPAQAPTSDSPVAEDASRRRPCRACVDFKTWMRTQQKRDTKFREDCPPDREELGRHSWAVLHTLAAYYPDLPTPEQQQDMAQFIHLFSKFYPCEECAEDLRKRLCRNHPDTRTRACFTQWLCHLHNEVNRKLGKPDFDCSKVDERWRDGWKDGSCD
CHT block = inhibits the human high affinity choline transporter; CHT-expressing cells, membrane potential dye, choline response; hits give low values; B-score at 10 µM; 310,000 compounds, 0.86% hits;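 active = B-score over 3 SD under the library average, and starting fluorescence ratio not unusually high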;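 also: choline stimulus applied at its EC90 after an EC20 pre-addition; B-score computed on integrated fluorescence ratio after choline addition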
Starred values were filed as active, the others as inactive; i = inactive; ? = inconclusive; nt = no result shown. Shown are actives, neighbours in structure and some others; about 5% of the full set was active somewhere.

SMILES	AI-2 QS mod	PREPL inh	CHT allo act	ALR inh	CHT block
O=C(c1oc2ccccc2c1N1CCCCC1)N1CCCCC1	21	9	i	99*	i
Cc1ccc(NC(=O)C(C)SCc2nc3sc(C)c(C)c3c(=O)[nH]2)nc1 (stereo not given)	27	24	i	99*	i
COc1ccc(NC2CCCN(C(=O)c3oc(C)cc3C)C2)cc1OC (stereo not given)	9	11	i	100*	i
CCOC(=O)C1(CCOC)CCN(C/C=C/c2ccccc2OC)CC1	24	3	i	nt	i
Cn1c(=O)c(-c2cccc(Cl)c2)c(O)c2ccccc21	-5	-2	i	-1	i
CN=C1SC(C(=O)Nc2ccccc2Cl)CC(=O)N1c1ccc(OC(F)(F)Cl)cc1 (stereo not given)	6	7	i	-24	i
Cc1ccc(OCc2cc(C(=O)NC3CCOC3)no2)cc1C (stereo not given)	18	-8	i	-1	i
COc1ccc(NC(=O)CSc2nccn2C)cc1S(N)(=O)=O	-27	-6	i	99*	i
COc1ccccc1-n1nnnc1SCC(=O)NCC1(N2CCOCC2)CCCCC1	nt	14	nt	49	nt
CCn1c(=O)c2cc(C(=O)NCCN3CCOCC3)sc2c2ccccc21	35	-1	i	94*	i
CN1/C(=C/C2CC(=O)NC2=O)C(C)(C)c2ccccc21 (stereo not given)	nt	15	i	98*	i
Cc1ccnc(SCC(=O)c2ccc(Br)s2)n1	8	3	i	85*	i
Cc1ccc(-n2c(CCC(=O)O)ccc2-c2cccs2)cc1	-3	7	i	94*	i
Cc1ccc2sc(NNC(=O)c3cc(=O)c4ccccc4o3)nc2c1C	33	11	i	99*	i
Oc1ccc(/C=N/Nc2nc(N3CCCC3)nc(N3CCCC3)n2)cc1O	9	14	i	99*	i
CC(C)n1c(NCc2ccccc2O)nc2ccccc21	10	1	i	98*	i
O=C(CSc1nc(-c2ccc(Cl)cc2)[nH]c(=O)n1)Nc1cccc(Cl)c1	-14	3	i	99*	i
Nc1ccccc1C#CC(=O)c1ccccc1	-90*	3	i	50	i
COC(=O)c1c(NC(=O)c2nc3ccccc3s2)sc2c1CCN(C(C)=O)C2	nt	-4	i	-3	i
O=C(Nc1ccccc1C(=O)N/N=C/c1ccc(O)cc1)c1ccccc1	-6	4	i	94*	i
Cc1ccc(C(=O)Cn2nnc(-c3cccs3)n2)cc1	-62	-11	i	-3	i
Cc1ncc(CSCC(=O)Nc2cc(C(F)(F)F)ccc2Cl)c(CO)c1O	17	18	i	94*	i
COc1cc(/C=N/N(C)C)cc(Br)c1O	3	7	i	nt	i
Oc1ccc(-c2n[nH]c(=S)n2-c2ccc3c(c2)OCCO3)c(O)c1	27	4	i	86*	i
CCOc1ccc(CCNC(=O)CSCc2ccc(C)cc2)cc1OCC	7	3	i	-1	i
SMILES	AI-2 QS mod	PREPL inh	CHT allo act	ALR inh	CHT block
Cc1ccc(/C=C/C(=O)OCC(=O)Nc2cccc(S(=O)(=O)N(C)C)c2)o1	20	6	i	nt	i
CCN(CC)c1ccc(C2C(C(C)=O)C(=O)CC(C)(O)C2C(C)=O)cc1 (stereo not given)	3	1	i	99*	i
NNS(=O)(=O)c1ccc2c(c1)Cc1cc(S(=O)(=O)NN)ccc1-2	36	-51	i	99*	i
Cc1ccccc1-c1oc(C)c(C)[n+]1[O-]	17	-9	i	-5	i
Cc1csc(SCC(=O)Nc2oc(C)c3c(C)n[nH]c(=O)c23)n1	9	-5	i	25	i
Cn1nc(C(C)(C)C)cc1C(=O)Sc1cccc(Br)c1	-9	3	i	99*	i
Cc1ccc(N=Nc2ccc(O)cc2)c(Br)c1	7	7	i	92*	i
COc1cc(-c2cc(=O)c3ccccc3o2)ccc1O	22	23	i	99*	i
O=C(CCC(=O)N1CCOc2ccccc21)N1CCOCC1	21	7	i	-10	i
CSCc1ccc(C(=O)N2CCCC(Nc3ccc4c(c3)OCCO4)C2)o1 (stereo not given)	5	0	i	99*	i
COc1cccc(NC(=O)COc2cc(O)c3c(c2)OC(C)(C)CC3=O)c1	6	-3	i	5	i
CCc1nc(SCC(=O)N2CCCC2)c2ccccc2n1	24	15	i	92*	i
CCN(CC)C1CCN(C(=O)c2ccc3nc(Cc4ccc(OC)cc4)oc3c2)C1 (stereo not given)	10	nt	nt	nt	nt
Cc1ccc(C(=O)NCc2ccccc2)cc1Br	-77*	-4	i	-1	i
Cc1cccc(-c2nc3ccccc3c(=O)n2N)c1	7	-13	i	-5	i
N=c1n(CCN2CCOCC2)c2ccccc2n1CC(O)COc1ccccc1 (stereo not given)	14	30	i	1	i
CCOC(=O)c1c[nH]c2c3c(ccc2c1=O)CCCC3	23	3	i	-24	i
Cc1nn(C)c(Sc2ccccc2N)c1[N+](=O)[O-]	18	13	i	98*	i
Nc1ccc(S(=O)(=O)c2ccc(N)c(N)c2)cc1	9	7	i	88*	i
CN(C)c1ccc(/C=C(/NC(=O)c2ccccc2)C(=O)NCCCn2ccnc2)cc1	24	11	i	99*	i
CCOc1ccccc1NC(=O)COc1coc(CN2CCc3ccccc32)cc1=O	23	0	i	nt	i
Nc1ccc(OCCCc2c(N)nc(N)nc2N)cc1	15	52*	i	99*	i
COc1ccc(-n2c(CCc3ccccc3)n[nH]c2=S)cc1	8	-23	i	10	i
COC(=O)c1ccc(OC(=O)CCS(=O)(=O)c2ccc(C)cc2)cc1	21	2	i	96*	i
Cc1ccc[n+](Cc2ccc([N+](=O)[O-])cc2)c1	7	3	i	-1	i
CN(C)S(=O)(=O)c1ccc(C(=O)N2CCN=C2SCc2cccnc2)cc1	23	-4	i	99*	i
Cc1[nH]n(-c2ccc([N+](=O)[O-])cc2)c(=O)c1C=NCCc1ccc(S(N)(=O)=O)cc1	19	8	i	-3	i
